Paper PMC5869772, “Quantitative profiling of BATF family proteins/JUNB/IRF hetero-trimers using Spec-seq”

Key:
Experiment in all cases: Spec-seq (EMSA and sequencing of bound and unbound bands); 100 nM BATFx-JUNB, 1 uM dsDNA library, 50 mM K acetate, 20 mM Tris-acetate, 10 mM Mg acetate, 100 ug/ml BSA, pH 7.9, 10% glycerol, 30 min on ice; native 9% PAGE at 4 C; low values mean tight binding
Conditions in all cases: protein: recombinant;recombinant; tags: N-terminal mCherry-TEV, cleaved off;C-terminal 6His; copies: 1;1; dsDNA, one strand shown
BATF;JUNB = target: T1, BATF;JUNB (human;human, UniProt Q16520;P17275 1-125;148-347, |)
T1 sequence 1: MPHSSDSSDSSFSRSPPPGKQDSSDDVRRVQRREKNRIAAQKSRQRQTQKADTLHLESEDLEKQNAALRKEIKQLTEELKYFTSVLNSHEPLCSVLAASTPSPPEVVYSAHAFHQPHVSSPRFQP
T1 sequence 2: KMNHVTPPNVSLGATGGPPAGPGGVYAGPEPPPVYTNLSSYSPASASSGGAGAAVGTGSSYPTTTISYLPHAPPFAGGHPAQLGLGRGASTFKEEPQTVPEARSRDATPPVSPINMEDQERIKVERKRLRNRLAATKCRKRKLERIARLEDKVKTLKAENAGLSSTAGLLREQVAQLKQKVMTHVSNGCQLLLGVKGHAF
Procedure, shortened: (§1)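 The protein, at 100 nM, was incubated with 1 μM double-stranded degenerate DNA library for 30 min on ice in NEB Cutsmart buffer with 10% glycerol, then resolved by native 9% PAGE at 4 °C. Excised bound and unbound bands were PCR-barcoded and Illumina-sequenced, and each sequence's relative binding energy in kT is −ln of its bound/unbound read-count ratio.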

BATF2 (bZIP);JUNB = target: T2, BATF2 (bZIP);JUNB (human;human, UniProt Q8N1L9;P17275 1-142;148-347, |)
T2 sequence 1: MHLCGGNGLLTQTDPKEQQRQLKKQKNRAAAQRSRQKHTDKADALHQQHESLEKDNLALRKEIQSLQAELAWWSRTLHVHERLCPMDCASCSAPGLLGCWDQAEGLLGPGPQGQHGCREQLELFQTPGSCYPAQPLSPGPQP
T2 sequence 2: T1 sequence 2
Procedure, shortened: as §1

BATF3;JUNB = target: T3, BATF3;JUNB (human;human, UniProt Q9NR55;P17275 1-127;148-347, |)
T3 sequence 1: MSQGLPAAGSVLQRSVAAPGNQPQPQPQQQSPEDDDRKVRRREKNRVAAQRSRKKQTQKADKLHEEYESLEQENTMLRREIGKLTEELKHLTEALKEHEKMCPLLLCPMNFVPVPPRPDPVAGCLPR
T3 sequence 2: T1 sequence 2
Procedure, shortened: as §1

Row | Sequence | binding signal (BATF;JUNB) [kT] | binding signal (BATF2 (bZIP);JUNB) [kT] | binding signal (BATF3;JUNB) [kT]
1 | GATAGTCTCATTTTCACCCCGTGAAATGAGTCATTTGTTCCATTACAGTATCTGT | -1.06 | -0.903 | -1.42
2 | GATAGTCTCATTTTCACCCCGTGAAAATAAGTCATTGTTCCATTACAGTATCTGT | -0.448 | -0.0249 | -0.395
3 | GATAGTCTCATTTTCACCCCGTGAAATGACTCGCTTGTTCCATTACAGTATCTGT | -0.141 | 0.667 | 0.378
4 | GATAGTCTCATTTTCACCCCGTGAAATGAGTCGCTTGTTCCATTACAGTATCTGT | 0.025 | 1.18 | 0.711
5 | GATAGTCTCATTTTCACCCCGTGAAATGACTCGGTTGTTCCATTACAGTATCTGT | -0.246 | 0.589 | 0.398
6 | GATAGTCTCATTTTCACCCCGTGAAATGACGTCTTTGTTCCATTACAGTATCTGT | -0.0562 | 0.447 | -0.318
7 | GATAGTCTCATTTTCACCCCGTGAAATGAGTGAGTTGTTCCATTACAGTATCTGT | -0.103 | 0.64 | 0.377
8 | GATAGTCTCATTTTCACCCCGTGAAATGAGGCAATTGTTCCATTACAGTATCTGT | 0.661 | 1.12 | 0.808
9 | GATAGTCTCATTTTCACCCCGTGAAATGAGTCGTTTGTTCCATTACAGTATCTGT | -0.00852 | 0.968 | 0.536
10 | GATAGTCTCATTTTCACCCCGTGAAATGCCTCATTTGTTCCATTACAGTATCTGT | 0.532 | 1.18 | 1.01
11 | GATAGTCTCATTTTCACCCCGTGAAATGAGTGATTTGTTCCATTACAGTATCTGT | 0.0243 | 0.704 | 0.444
12 | GATAGTCTCATTTTCACCCCGTGAAATGACTCAGTTGTTCCATTACAGTATCTGT | -0.786 | -0.202 | -0.697
13 | GATAGTCTCATTTTCACCCCGTGAAAAAGAGTCATTGTTCCATTACAGTATCTGT | -0.185 | 0.233 | 0.0775
14 | GATAGTCTCATTTTCACCCCGTGAAATGAGGTCATTGTTCCATTACAGTATCTGT | -0.348 | 0.096 | -1.09
15 | GATAGTCTCATTTTCACCCCGTGAAAGGGAGTCATTGTTCCATTACAGTATCTGT | -0.148 | 0.485 | 0.287
16 | GATAGTCTCATTTTCACCCCGTGAAATGACTAAATTGTTCCATTACAGTATCTGT | -0.125 | 0.513 | 0.0877
17 | GATAGTCTCATTTTCACCCCGTGAAACGACGTCATTGTTCCATTACAGTATCTGT | -0.501 | -0.195 | -1.03
18 | GATAGTCTCATTTTCACCCCGTGAAATTGCGTCATTGTTCCATTACAGTATCTGT | -0.89 | -0.761 | -1.72
